The whole screen tested about 5,500 compounds, of which about 2,000 (36%) were called active. Inconclusive results (about 18%) are left out. Cut-off read from the data, not from the text of the source: active = normalized growth mostly below about 0.91 (no sharp cut-off); inconclusive = no clear call, values can overlap the other calls; inactive = mostly above about 0.92. Some of the results follow.
Test: chemical genetic growth profiling, strain panel (AID 1159580);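 note: tested at 20 µM; growth read once vehicle control cultures reached saturation at 30 °C; 1 = growth at the plate median or of vehicle wells; lower values mean less growth of the strain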
Details: growth OD
[1] = S. cerevisiae deletion strains, locus YAL013W, strain DEP1, stronger effect = lower value
[2] = S. cerevisiae deletion strains, locus YBR229C, strain ROT2, stronger effect = lower value
[3] = S. cerevisiae deletion strains, locus YDL101C, strain DUN1, stronger effect = lower value
[4] = S. cerevisiae deletion strains, locus YDL134C, strain PPH21, stronger effect = lower value
[5] = S. cerevisiae deletion strains, locus YDR150W, strain NUM1, stronger effect = lower value
[6] = S. cerevisiae deletion strains, locus YEL061C, strain CIN8, stronger effect = lower value
[7] = S. cerevisiae deletion strains, locus YGR078C, strain PAC10, stronger effect = lower value
[8] = S. cerevisiae deletion strains, locus YHR030C, strain SLT2, stronger effect = lower value
[9] = S. cerevisiae deletion strains, locus YHR087W, strain rtc3, stronger effect = lower value
[10] = S. cerevisiae deletion strains, locus YJR043C, strain POL32, stronger effect = lower value
[11] = S. cerevisiae deletion strains, locus YJR075W, strain HOC1, stronger effect = lower value
[12] = S. cerevisiae deletion strains, locus YKL190W, strain CNB1, stronger effect = lower value
[13] = S. cerevisiae deletion strains, locus YLR039C, strain RIC1, stronger effect = lower value
[14] = S. cerevisiae deletion strains, locus YLR058C, strain SHM2 (second series), stronger effect = lower value
[15] = S. cerevisiae deletion strains, locus YLR085C, strain ARP6, stronger effect = lower value
[16] = S. cerevisiae deletion strains, locus YLR262C, strain YPT6, stronger effect = lower value
[17] = S. cerevisiae deletion strains, locus YML094W, strain GIM5, stronger effect = lower value
[18] = S. cerevisiae deletion strains, locus YMR219W, strain ESC1, stronger effect = lower value
[19] = S. cerevisiae deletion strains, locus YMR263W, strain SAP30, stronger effect = lower value
[20] = S. cerevisiae deletion strains, locus YNL153C, strain GIM3, stronger effect = lower value
[21] = S. cerevisiae deletion strains, locus YNL298W, strain CLA4 (second series), stronger effect = lower value
[22] = S. cerevisiae deletion strains, locus YNL322C, strain KRE1, stronger effect = lower value
[23] = S. cerevisiae deletion strains, locus YNR030W, strain Alg12, stronger effect = lower value
[24] = S. cerevisiae deletion strains, locus YOL006C, strain TOP1, stronger effect = lower value
[25] = S. cerevisiae deletion strains, locus YPL055C, strain LGE1, stronger effect = lower value
[26] = S. cerevisiae deletion strains, locus YPL241C, strain CIN2, stronger effect = lower value
[27] = S. cerevisiae deletion strains, locus YPR135W, strain CTF4, stronger effect = lower value
[28] = S. cerevisiae deletion strains, locus YJL187C, strain SWE1, stronger effect = lower value
[29] = S. cerevisiae deletion strains, locus YMR307W, strain GAS1, stronger effect = lower value
[30] = S. cerevisiae deletion strains, locus YCL061C, strain MRC1, stronger effect = lower value

Measured: normalized growth

COC(=O)c1sccc1-c1ccc(C(C)=O)o1
active: [15] 0.751 | [22] 0.935 | [23] 0.885 | [24] 0.727
inactive: [1] 0.956 | [2] 0.975 | [3] 0.953 | [4] 0.974 | [5] 0.982 | [6] 0.949 | [7] 0.947 | [8] 0.722 | [9] 0.97 | [10] 0.977 | [11] 0.956 | [12] 0.976 | [13] 0.945 | [14] 0.965 | [16] 0.961 | [17] 0.898 | [18] 0.978 | [19] 0.977 | [20] 0.982 | [21] 0.841 | [25] 0.974 | [26] 0.891 | [27] 0.773

COC(=O)c1sccc1NC(=O)C1CC1
inactive: [1] 0.991 | [2] 1 | [3] 0.995 | [5] 0.942 | [6] 0.979 | [7] 0.978 | [8] 1.01 | [9] 0.99 | [28] 0.977 | [10] 1.02 | [11] 0.99 | [13] 1.01 | [14] 0.976 | [15] 0.92 | [16] 1.07 | [17] 0.962 | [18] 0.981 | [19] 0.988 | [29] 1.06 | [20] 1.01 | [21] 1 | [22] 0.979 | [23] 0.989 | [24] 0.982 | [25] 0.97 | [26] 0.97 | [27] 1.03 | S. cerevisiae strains, strain wild type, stronger effect = lower value 0.992

COC(=O)C1=C(C)NC(C)=C(C(=O)OC)C1c1ccc(-c2ccsc2C(=O)OC)o1
inactive: [1] 1 | [2] 1 | [30] 0.989 | [3] 1 | [5] 0.941 | [6] 1.03 | [7] 0.994 | [8] 1.05 | [9] 0.985 | [28] 1.01 | [10] 0.994 | [11] 0.946 | [13] 1.05 | [14] 0.999 | [15] 0.992 | [16] 0.999 | [17] 1.01 | [18] 1 | [19] 1 | [29] 0.968 | [20] 0.99 | [21] 1.06 | [22] 0.991 | [23] 1.02 | [24] 1.06 | [25] 0.898 | [26] 0.862 | [27] 1

COC(=O)c1sccc1-c1ccc(/C=C/[N+](=O)[O-])o1
inactive: S. cerevisiae deletion strains, locus YBL105C, strain PKC1, stronger effect = lower value 0.964 | S. cerevisiae deletion strains, locus YBR135W, strain CKS1, stronger effect = lower value 0.96 | S. cerevisiae deletion strains, locus YBR136W, strain MEC1, stronger effect = lower value 0.968 | S. cerevisiae deletion strains, locus YBR160W, strain CDC28, stronger effect = lower value 0.952 | S. cerevisiae deletion strains, locus YDL017W, strain CDC7, stronger effect = lower value 0.974 | S. cerevisiae deletion strains, locus YDL028C, strain MPS1, stronger effect = lower value 0.959 | S. cerevisiae deletion strains, locus YDL108W, strain KIN28, stronger effect = lower value 0.965 | S. cerevisiae deletion strains, locus YDR052C, strain DBF4, stronger effect = lower value 0.981 | S. cerevisiae deletion strains, locus YDR226W, strain ADK1, stronger effect = lower value 0.961 | S. cerevisiae deletion strains, locus YFR003C, strain YPI1, stronger effect = lower value 0.966 | S. cerevisiae deletion strains, locus YFR028C, strain CDC14, stronger effect = lower value 0.978 | S. cerevisiae deletion strains, locus YGR092W, strain DBF2, stronger effect = lower value 0.874 | S. cerevisiae deletion strains, locus YIL147C, strain SLN1, stronger effect = lower value 0.964 | S. cerevisiae deletion strains, locus YJL128C, strain PBS2, stronger effect = lower value 0.907 | S. cerevisiae deletion strains, locus YJR016C, strain ILV3, stronger effect = lower value 0.974 | S. cerevisiae deletion strains, locus YKL048C, strain ELM1, stronger effect = lower value 0.939 | S. cerevisiae deletion strains, locus YKL101W, strain HSL1, stronger effect = lower value 0.886 | S. cerevisiae deletion strains, locus YKL203C, strain TOR2, stronger effect = lower value 0.893 | S. cerevisiae deletion strains, locus YNL006W, strain LST8, stronger effect = lower value 0.958 | S. cerevisiae deletion strains, locus YNL207W, strain RIO2, stronger effect = lower value 0.977 | S. cerevisiae deletion strains, locus YNL307C, strain MCK1 (second series), stronger effect = lower value 0.823 | S. cerevisiae deletion strains, locus YOR061W, strain CKA2, stronger effect = lower value 0.729 | S. cerevisiae deletion strains, locus YOR119C, strain RIO1, stronger effect = lower value 0.875 | S. cerevisiae deletion strains, locus YOR329C, strain SCD5, stronger effect = lower value 0.965 | S. cerevisiae deletion strains, locus YPL209C, strain IPL1, stronger effect = lower value 0.969 | S. cerevisiae deletion strains, locus YPR025C, strain CCL1, stronger effect = lower value 0.955 | S. cerevisiae deletion strains, locus YPR106W, strain ISR1, stronger effect = lower value 0.959 | S. cerevisiae deletion strains, locus YPR111W, strain DBF20, stronger effect = lower value 0.961 | S. cerevisiae deletion strains, strain NNK1, stronger effect = lower value 0.963
active: S. cerevisiae deletion strains, locus YDL214C, strain PRR2, stronger effect = lower value 0.126 | S. cerevisiae deletion strains, locus YDR477W, strain SNF1, stronger effect = lower value 0.518 | S. cerevisiae deletion strains, locus YER123W, strain YCK3, stronger effect = lower value 0.155 | S. cerevisiae deletion strains, locus YER133W, strain GLC7, stronger effect = lower value 0.121 | S. cerevisiae deletion strains, locus YFL009W, strain cdc4, stronger effect = lower value 0.718 | S. cerevisiae deletion strains, locus YFR019W, strain FAB1, stronger effect = lower value 0.154 | S. cerevisiae deletion strains, locus YGR040W, strain KSS1, stronger effect = lower value 0.551 | S. cerevisiae deletion strains, locus YGR052W, strain FMP48, stronger effect = lower value 0.268 | [8] 0.0849 | S. cerevisiae deletion strains, locus YHR079C, strain IRE1, stronger effect = lower value 0.113 | S. cerevisiae deletion strains, locus YHR082C, strain KSP1, stronger effect = lower value 0.178 | S. cerevisiae deletion strains, locus YHR205W, strain SCH9, stronger effect = lower value 0.509 | S. cerevisiae deletion strains, locus YJL095W, strain BCK1, stronger effect = lower value 0.126 | S. cerevisiae deletion strains, locus YJL157C, strain FAR1, stronger effect = lower value 0.14 | S. cerevisiae deletion strains, locus YJR066W, strain TOR1 (second series), stronger effect = lower value 0.0869 | S. cerevisiae deletion strains, locus YJR066W, strain TOR1, stronger effect = lower value 0.103 | S. cerevisiae deletion strains, locus YKL067W, strain YNK1, stronger effect = lower value 0.185 | S. cerevisiae deletion strains, locus YLR113W, strain HOG1, stronger effect = lower value 0.181 | S. cerevisiae deletion strains, locus YLR133W, strain CKI1, stronger effect = lower value 0.638 | S. cerevisiae deletion strains, locus YLR403W, strain SFP1, stronger effect = lower value 0.517 | S. cerevisiae deletion strains, locus YML070W, strain DAK1, stronger effect = lower value 0.111 | S. cerevisiae deletion strains, locus YMR205C, strain PFK2 (second series), stronger effect = lower value 0.704 | S. cerevisiae deletion strains, locus YNL020C, strain ARK1, stronger effect = lower value 0.702 | S. cerevisiae deletion strains, locus YNL183C, strain NPR1, stronger effect = lower value 0.0989 | S. cerevisiae deletion strains, locus YOL136C, strain PFK27, stronger effect = lower value 0.107 | S. cerevisiae deletion strains, locus YOR231W, strain MKK1, stronger effect = lower value 0.135 | S. cerevisiae deletion strains, locus YPL031C, strain PHO85, stronger effect = lower value 0.25 | S. cerevisiae deletion strains, locus YPL153C, strain RAD53, stronger effect = lower value 0.0913 | S. cerevisiae deletion strains, locus YPL204W, strain HRR25, stronger effect = lower value 0.091 | S. cerevisiae deletion strains, locus YPL256C, strain CLN2, stronger effect = lower value 0.147

CCOC(=O)Nc1ccsc1C(=O)OC
inactive: [1] 0.997 | [2] 1 | [30] 0.999 | [3] 0.988 | [4] 1 | [5] 0.975 | [6] 0.974 | [7] 0.986 | [8] 1 | [9] 1 | [10] 1 | [11] 0.986 | [12] 1 | [13] 0.983 | [14] 1 | [15] 0.988 | [16] 0.996 | [17] 0.985 | [18] 1 | [19] 1.02 | [29] 1.07 | [20] 0.987 | [21] 1.02 | [22] 0.983 | [23] 1.01 | [25] 0.981 | [26] 1.08 | [27] 0.947

COC(=O)C1C2CC3c4[nH]c5cc(OC)ccc5c4CCN3CC2CC(OC(=O)c2cc(OC)c(OC)c(OC)c2)C1OC (configuration not stated)
inactive: [1] 0.996 | S. cerevisiae deletion strains, locus YAL040C, strain CLN3, stronger effect = lower value 1.07 | S. cerevisiae deletion strains, locus YDR363W, strain ESC2, stronger effect = lower value 1 | S. cerevisiae deletion strains, locus YER002W, strain NOP16, stronger effect = lower value 0.99 | [11] 1 | [19] 1 | S. cerevisiae deletion strains, locus YNL128W, strain TEP1, stronger effect = lower value 0.98 | S. cerevisiae deletion strains, locus YNL175C, strain NOP13, stronger effect = lower value 1 | S. cerevisiae deletion strains, locus YNL197C, strain WHI3, stronger effect = lower value 0.989 | S. cerevisiae deletion strains, locus YNL224C, strain SQS1, stronger effect = lower value 1.04 | S. cerevisiae deletion strains, locus YOR083W, strain WHI5 (second series), stronger effect = lower value 0.934 | [25] 1.02
